In the library only some 3.4% were active in any assay of this set; here they are far more common.
NPSR antag: neuropeptide S receptor (human) antagonism, cAMP. Q6W5P4. CHO-NPSR cells, cAMP TR-FRET, antagonist mode. Potency, µM (titrated, usually from 38.3 µM), for the others: at the top dose activity change, negative = inhibition, usual class: inhibitors. 1% of 220,000 active. AID 1461; further: potency means the concentration at half of the fitted maximal effect; on the % scale 0 is the no-effect control and ±100 the full control effect; nearly all actives have a fitted effect of over 50% in size
Target sequence (Q6W5P4 whole entry, looked up): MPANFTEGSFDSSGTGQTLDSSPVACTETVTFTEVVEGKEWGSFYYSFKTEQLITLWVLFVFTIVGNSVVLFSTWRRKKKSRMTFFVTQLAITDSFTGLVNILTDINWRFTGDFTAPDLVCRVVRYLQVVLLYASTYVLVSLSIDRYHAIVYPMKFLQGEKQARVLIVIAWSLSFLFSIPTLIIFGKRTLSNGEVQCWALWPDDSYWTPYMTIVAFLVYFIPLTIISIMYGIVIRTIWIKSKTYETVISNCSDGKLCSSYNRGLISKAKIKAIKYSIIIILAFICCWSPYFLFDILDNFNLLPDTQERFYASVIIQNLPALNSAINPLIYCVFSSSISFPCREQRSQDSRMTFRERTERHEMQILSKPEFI
HTT aggregate: reduces HttQ103-GFP aggregates in PC12 cells; PC12 HttQ103-GFP aggregates, Acumen cytometry, 40 h; Potency, µM (series often up to 46.1 µM), for the others: at the top dose activity change, negative = inhibition, most hits filed as inhibitors; 1.1% of 220,000 active; further: potency means the concentration at half of the fitted maximal effect; on the % scale 0 is the no-effect control and ±100 the full control effect; nearly all actives have a fitted effect of over 60% in size
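Using laser scanning cytometry, GFP-positive aggregates were counted after lysis of PC12 cells induced with 100 nM tebufenozide to express HTT exon 1 Q103–GFP. Compounds were tested in titration.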
IMPase Li inh: cell-permeable IMPase inhibitors with lithium potentiation | 0.35% of 210,000 active | AID 1457 | Potency, µM (doses to about 59.4 µM), for inactives: at the highest dose activity, negative = IMPase inhibition, hits mostly inhibitors | CHO-M1 cells, IP1 TR-FRET (IP-One), carbachol + lithium;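 further: IP1 builds up when IMPase is blocked and the TR-FRET signal falls; potency means the concentration at half of the fitted maximal effect; plate controls were basal vehicle for no effect and high inhibitor control for full effect; nearly all actives have a fitted effect of over 50% in size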
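Steps: plate 2000 CHO-M1 cells per well and culture 16–30 h; add compound and lithium; incubate 30 min, 37C; add d2-IP1 tracer and Eu cryptate anti-IP1 antibody in lysis buffer; read after 10 min at room temperature.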
PNC assembly inh: blocks assembly of the perinucleolar compartment | 3.1% of 140,000 active | PC3M PTB-GFP, PNC prevalence imaging, 16 h; active compounds read low | activity change (PNC), negative = inhibition, % at 10 µM;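 active means readout at or below -70, meaning at least 70% loss of cells showing the perinucleolar compartment, a nuclear body marking cancer cells; inconclusive means readout between -30 and a set limit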;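 further: plate controls were DMSO wells for no effect and camptothecin positive control wells for full effect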
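Compounds are pinned in duplicate onto adhered PC3M cells stably expressing GFP-tagged PTB and incubated 16 h at 37 C. Cells are then fixed, nuclei stained with Hoechst, and PNC-positive cells counted.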
IMPase cell inh: IMPase inhibition in cells; P97697; CHO-M1 cells, IP1 accumulation, HTRF TR-FRET ratio; inhibition (IP1 accumulation), % at 46.1 µM; 120,000 tested, under 10 active; active means well fitted curve in the direction sought with a large enough effect in the signal ratio, not every such curve was filed as active; inconclusive means small, poorly fitted or top-dose-only effect, or a change in a side signal; inactive means no such curve, though single readings can be large or run the other way; the % refers to the signal ratio;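 further: cells stimulated with carbachol in lithium chloride buffer; plate controls were DMSO basal wells for no effect and reference inhibitor wells for full effect; higher means more IMPase inhibition seen as more IP1 and lower FRET ratio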
Target sequence (P97697 whole entry, looked up): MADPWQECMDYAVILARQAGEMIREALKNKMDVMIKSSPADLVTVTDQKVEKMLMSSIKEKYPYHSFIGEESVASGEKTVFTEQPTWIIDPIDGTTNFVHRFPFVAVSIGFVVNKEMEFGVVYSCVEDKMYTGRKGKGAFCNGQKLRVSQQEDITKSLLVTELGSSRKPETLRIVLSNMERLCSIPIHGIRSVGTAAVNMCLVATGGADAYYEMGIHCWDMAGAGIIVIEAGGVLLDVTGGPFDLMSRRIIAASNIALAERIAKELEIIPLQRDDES
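Carbachol-driven Gq signalling in CHO-M1 cells (2000/well) generates IP1. Compounds that block IMPase raise IP1 and so reduce the FRET signal from Eu-anti-IP1 and d2-IP1 after a 10 min room-temperature lysis.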
HTT ATP protect: cytoprotection in Huntington HTT-Q103 PC12 cell model; PC12 HTT-Q103 induced, cytoprotection, ATP luminescence, 40 h; Potency, µM (doses to about 56.4 µM), for inactives: cytoprotection (ATP increase), usual class: activators; 0.14% of 230,000 active; AID 1471; further: potency means the concentration at half of the fitted maximal effect; % of control where 0% means no effect; nearly all actives have a fitted effect of over 45% in size
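Readout: ATPlite luminescence (ATP level). Model: stable PC12, inducible Htt exon1 Q103-GFP. Inducer: tebufenozide, 100 nM final. Compounds: dose series. No G418 in medium.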
* marks the source's active call; other numbers are inactive results; ? = inconclusive; / = not tested or not shown; [ ] = dose if it differs, or a comment. Unless noted, the call rests on the fitted dose curve; in most records, active means well fitted curve in the direction sought with a large enough effect; inconclusive means small, poorly fitted or top-dose-only effect, or another doubt; inactive means no such curve, though single readings can be large; an effect the other way counts as inactive or inconclusive.

SMILES | NPSR antag | HTT aggregate | IMPase Li inh | PNC assembly inh | IMPase cell inh | HTT ATP protect
CCCC(NS(=O)(=O)c1ccc(C)cc1)C(=O)O (stereo not drawn) | 0.3%[46.1 µM] | -7.7% | -8.7%[38.3 µM] | 4.4 | 1.6 | 18.3%
CC(OC(=O)/C=C/c1ccco1)C(=O)Nc1cccc([N+](=O)[O-])c1 (stereo not drawn) | -1.1%[46.1 µM] | 1.8% | 31.8% | -83.7* | 0.9 | 34.7%[10 µM]
COCCCn1c(O)c(/C=C2\N=C(C#N)C(=Nc3ccc(C)cc3)O2)sc1=S | ? | 16.1%[9.22 µM] | / | / | / | -1.3%[10 µM]
CCOC(=O)O[C@@H](C)OC(=O)[C@@H]1N2C(=O)[C@@H](NC(=O)[C@@H](N)c3ccccc3)[C@H]2SC1(C)C | / | 2.4%[20.6 µM] | 4.0% | / | -2.1[20.6 µM] | ?
NC(=O)C1(N2CCCCC2)CCN(C(=O)CSc2nc3ccccc3o2)CC1 | / | / | / | / | / | -7.4%[0.074 µM]
CN1C[C@H](c2ccccc2)C(O)([C@]2(c3ccccc3)CN(C)C[C@@H](c3ccccc3)C2=O)[C@H](c2ccccc2)C1 (stereo partly drawn) | / | / | 28.1% | / | / | -7.8%[10 µM]
Cc1ccccc1CS(=O)(=O)c1ccc(C(=O)N2CCC(C)CC2)cc1[N+](=O)[O-] | -30.7% | -14.5% | -1.0% | / | / | -8.2%
O=[N+]([O-])c1ccc(/C=N/N=C/c2ccc([N+](=O)[O-])o2)o1 | 5.01µM* | 6.4%[9.22 µM] | 17.4% | / | / | -178.6%
COC(=O)c1ccc(C2C(C(=O)c3cc4ccccc4o3)=C(O)C(=O)N2CCCN(C)C)cc1 (stereo not drawn) | 24.8%[46.1 µM] | 11.1% | ? | ? | -28.4 | -8.3%
CC(C)N(Cc1nc(-c2ccccc2)no1)C(=O)CN1C(=O)c2ccccc2C1=O | -2.7%[46.1 µM] | 11.9% | 8.1% | -100.0* | 12.2 | 7.8%
C[N+](C)(C)[C@H](Cc1c[nH]c(=S)[nH]1)C(=O)O | / | / | -1.0% | / | / | -10.4%[10 µM]
Cc1cc(Cl)ccc1NC(=O)CCCN1C(=O)CCC1=O | 2.8%[46.1 µM] | 11.2% | -8.2%[38.3 µM] | 4.6 | -0.7 | -62.1%
CCc1ccc2oc(-c3cc(N)cc(C)c3O)nc2c1 | -1.3%[46.1 µM] | 29.1%[9.22 µM] | 16.2%[38.3 µM] | -107.1* | -0.2 | -48.6%
Clc1ccc(OCc2nc(-c3ccc(-n4cccc4)cc3)no2)cc1 | / | / | / | / | -1.5 | /
CN(C)CCNc1oc(/C=C/c2ccccc2)nc1C#N | 10µM* | -1.3% | -24.1% | -3.0 | ? | -9.3%[1.9 µM]
O=C(Nc1ccc2c(c1)OCO2)N1CCN(C(=O)C2CCCO2)CC1 (stereo not drawn) | 14.6%[46.1 µM] | -6.5% | -0.9% | -100.0* | 9.2 | -10.4%
Cc1ccc(C(=O)N/N=C/c2cccc(OC(=O)/C=C/c3ccco3)c2)cn1 | 3.2% | 16.8%[9.22 µM] | 12.7% | / | / | 15.5%[10 µM]
CCCCC(=O)NC(=S)NNC(=O)CC | -4.8%[46.1 µM] | -24.4% | 3.9% | -94.1* | 4.8 | 15.3%[1.9 µM]
Cc1nc2cnc(N3CCOCC3)nc2n(C[C@H]2CCCO2)c1=O | / | / | -4.6% | / | / | -77.8%
COc1ccc(-c2cc(C(=O)O)c3c(C)nn(-c4ccccn4)c3n2)cc1 | -3.0%[46.1 µM] | 3.1% | -7.3%[38.3 µM] | 47.7 | -4.7 | -16.5%
O=C(NCCc1ccccc1)c1ccncc1 | -0.3%[46.1 µM] | 0.0% | -5.3%[38.3 µM] | -28.7 | 5.4 | 0.1%
CCOC(=O)Cn1cnc2c(cnn2-c2ccc(Cl)cc2)c1=O | -11.1%[46.1 µM] | 15.8µM* | / | ? | 0.2 | -68.0%
COc1ccc(-c2cn(-c3ccc(C)cc3C)c(=O)[nH]2)cc1OC | 4.3% | -11.7% | -5.8% | / | / | -34.3%
O=C(CCCN1C(=O)c2ccccc2C1=O)Nc1ccccn1 | -10.2%[46.1 µM] | 14.4% | -0.3% | ? | ? | 18.0%[10 µM]
CN(CC(=O)Nc1ccc(F)c(F)c1F)c1cnccn1 | -8.3%[46.1 µM] | ? | -20.8%[38.3 µM] | -100.0* | -9.6 | -5.8%[10 µM]
O=C(c1ccc(Cl)c([N+](=O)[O-])c1)N1CCN(c2ccccn2)CC1 | -7.0% | -17.1% | 10.8% | 15.0 | / | 13.7%[0.074 µM]
COC(=O)[C@@H]1C[C@@H]2CC[C@@H](O)C[C@@H]2N1Cc1ccc(-c2ccccc2)cc1 | / | / | -5.7% | / | / | -8.9%
O=C(NC(NC(=S)Nc1c(Cl)cccc1Cl)C(Cl)(Cl)Cl)OCc1ccccc1 (stereo not drawn) | -39.8% | 22.4µM* | 15.5% | ? | / | -4.5%[10 µM]
CCn1c(CC(=O)Nc2cccc(OC)c2)nnc1SCC(=O)N1CCN(c2ccccc2)CC1 | -5.0%[46.1 µM] | 12.7% | 13.3%[38.3 µM] | -85.4* | -11.0 | -37.6%[0.074 µM]
